PubChem BioAssay (NCI)
About 83,000 compounds went through this panel and 20% of them were active in at least one assay; those are over-represented in the sample as a whole.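 Single-dose data. Exposure time 48 hours. Values below 10 considered active.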 Activity calls are given as the source filed them.

Legend:
Assay in all cases: NCI-60 one-dose screen, 48 h (100 = growth as untreated, 0 = no growth, -100 = all killed)
[1] = system: SR leukemia; settings: 10 µM unless noted
[2] = system: RPMI-8226 leukemia; settings: 10 µM unless noted
[3] = system: OVCAR-5 ovarian; settings: 10 µM unless noted
[4] = system: OVCAR-4 ovarian; settings: 10 µM unless noted
[5] = system: SK-OV-3 ovarian; settings: 10 µM unless noted
[6] = system: IGROV1 ovarian; settings: 10 µM unless noted
[7] = system: OVCAR-3 ovarian; settings: 10 µM unless noted
[8] = system: NCI/ADR-RES ovarian; settings: 10 µM unless noted
[9] = system: T-47D breast; settings: 10 µM unless noted
[10] = system: MDA-MB-435 melanoma; settings: 10 µM unless noted
[11] = system: SW-620 colon; settings: 10 µM unless noted
[12] = system: MCF7 breast; settings: 10 µM unless noted
[13] = system: HCT-116 colon; settings: 10 µM unless noted
[14] = system: KM12 colon; settings: 10 µM unless noted
[15] = system: BT-549 breast; settings: 10 µM unless noted
[16] = system: HCC-2998 colon; settings: 10 µM
[17] = system: HS 578T breast; settings: 10 µM
[18] = system: OVCAR-8 ovarian; settings: 10 µM unless noted

Measured: growth

COc1cc2c(cc1OCCCCCN1CCN(c3ncnc4ccccc34)CC1)N=CC1CCCN1C2=O (stereo not drawn)
inactive: [3] 23.8% | [5] 19.5% | [8] 12.8% | [9] 10.6% | [12] 12.1%
active: [1] 0.841% | [2] -35.6% | [4] -3.06% | [6] -38.4% | [7] 1.46% | [10] -72.1% | [11] -1.54% | [13] 4.44% | [14] -16.1%

COc1cc2c(Oc3ccc(NC(=O)C4(C(=O)Nc5ccc(F)cc5)CC4)cc3F)ccnc2cc1OCCCN1CCOCC1
inactive: [2] 10.3% | [3] 11.7% | [4] 32.1% | [7] 46.5% | [15] 17.8%
active: [1] -16.7% | [5] -13.8% | [6] -34.7% | [8] 9.62% | [9] 0.289% | [10] -75.1% | [11] -31.4% | [12] -22.2% | [13] -61.2% | [16] 7.76% | [14] 0.619%

CCN(CC)CCNc1ccc(N=Nc2cnc3ccccc3c2)c2ccccc12
active: [1] -53.1% | [3] -86.6% | [4] -25.3% | [5] -77.2% | [6] -92.8% | [7] -73.2% | [17] -73.9% | [8] -40% | [9] -38.8% | [10] -33.2% | [11] -84.4% | [12] -79.2% | [13] -94.8% | [16] -95.4%
inactive: [15] 27.5%

CCCCN1C(=O)c2cccc3c(-c4ccc5c(c4)ncn5C4CCCCC4)ccc(c23)C1=O
inactive: [1] 91.1% | [2] 108% | [3] 98.3% | [4] 97.6% | [5] 92.3% | [6] 108% | [7] 101% | [8] 92.5% | [9] 81.9% | [15] 99.4% | [10] 109% | [11] 107% | [12] 96.7% | [13] 91.7% | [16] 102% | [14] 92.2%

COc1cc(OC)c(C(=O)/C=C/c2cc3c(cc2OCc2ccccc2)OC(C)(C)CC3)cc1CC=C(C)C
inactive: [1] 11.6% | [3] 64.7% | [4] 44.7% | [5] 78.6% | [6] 66.5% | [7] 19.2% | [17] 69.6% | [8] 51.9% | [9] 42.3% | [15] 27.2% | [10] 35.9% | [11] 25.5% | [12] 28.8% | [13] 28.5% | [14] 42.4%

N#Cc1c(NC(=O)c2cccs2)[n+]([O-])c2ccc(F)cc2[n+]1[O-]
inactive: [1] 77% | [2] 93.2% | [3] 108% | [4] 85.7% | [5] 82.6% | [6] 68.9% | [7] 98.3% | [8] 111% | [15] 99.6% | [10] 105% | [11] 74% | [12] 86.5%

O=C(Cc1ccc(/C=C/C(=O)c2ncc[nH]2)cc1)Nc1ccc(S(F)(F)(F)(F)F)cc1
active: [1] 4.88% | [2] -17.6% | [14] 8.06%
inactive: [3] 86.8% | [4] 93.2% | [5] 101% | [6] 52.8% | [7] 80.3% | [9] 57.6% | [15] 64.3% | [10] 56.1% | [11] 10.4% | [12] 12.4% | [16] 78.9%

CC(=Nc1ccccc1)C1=C(O)C(Cc2ccccc2)NC1=O (stereo not drawn)
active: [1] -12% | [18] -50.4% | [6] 6.28% | [7] -42.4% | [17] -15.3% | [8] -8.97% | [10] -27.3% | [12] 9.54% | [13] 2.49% | [16] -20.6% | [14] -46.3%
inactive: [3] 18.9% | [4] 39.6% | [5] 16.8% | [9] 67.6% | [15] 13.9% | [11] 19.3%

CC(=Nc1ccccc1)C1=C(O)C(Cc2ccc(O)cc2)NC1=O (stereo not drawn)
inactive: [3] 32.1% | [4] 36.6% | [5] 23% | [6] 17.8% | [9] 67.4% | [15] 15.2% | [11] 15.6% | [12] 10%
active: [1] -9.58% | [18] -53.5% | [7] -63.2% | [17] -27.2% | [10] -8.69% | [14] -35.5%

Oc1ccc(/C=N/Nc2nnc(N/N=C/c3ccc(O)cc3O)c3ccccc23)c(O)c1
active: [1] -26.1% | [18] -60% | [3] 1.16% | [4] -9.22% | [5] -15.4% | [6] -2.51% | [7] -34.1% | [17] -76.8% | [8] -11.1% | [9] -53.2% | [10] -6.07% | [11] -1.28% | [12] -57.2% | [14] -73.2%

COc1cccc2cc(-c3nc(C4CCC(C(=O)O)CC4)n4ncnc(N)c34)[nH]c12 (stereo not drawn)
inactive: [3] 25.6% | [7] 12.3% | [11] 14.4% | [13] 26.3% | [16] 23.1% | [14] 18.4%
active: [1] 7.63% | [2] 7.52% | [4] -23.4% | [5] -26% | [6] -12.9% | [8] 2.94% | [9] -30.2% | [15] -11.5% | [10] -8.42% | [12] 6.71%

CS(=O)(=O)N1CCN(Cc2cc3nc(-c4cccc5[nH]ncc45)nc(N4CCOCC4)c3s2)CC1
active: [5] -18.4% | [6] -28.4% | [12] 5.28%
inactive: [1] 18.6% | [2] 25% | [3] 20.5% | [4] 47.8% | [7] 14.5% | [8] 32.1% | [15] 18.2% | [10] 22.4% | [11] 38.8% | [13] 28.3% | [16] 22.8% | [14] 16.3%
